Common to all, as to conditions: mRNA level, 48 h; actives raise or lower the signal
Read-out in test [1]: Bcl-2 (BAX) gene, BAX (gene 581)
As to the kind of experiment: LTEA_HepaRG_BAX: Life Technologies and Expression Analysis (LTEA) Assay for Bcl-2 (BAX) gene using HepaRG (AID 2283470). The essentials:
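qRT-PCR read-out of BAX mRNA, normalized to three housekeeping genes, after 48 h chemical exposure of human HepaRG cells in serum-free induction medium; eight-point half-log series, top 100 uM, 0.5% DMSO vehicle; bidirectional fit versus DMSO.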

Read-out in test [2]: adenosine kinase (ADK) gene, ADK (gene 132)
As to the kind of experiment: LTEA_HepaRG_ADK: Life Technologies and Expression Analysis (LTEA) Assay for adenosine kinase (ADK) gene using HepaRG (AID 2283471). In short, it runs like this:
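HepaRG (human liver), 48 h chemical exposure, 8-pt half-log series, top 100 uM, 0.5% DMSO vehicle. Readout: ADK mRNA by qRT-PCR vs housekeeping genes; bidirectional curve fit relative to DMSO baseline.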

Read-out in test [3]: Alpha-fetoprotein (AFP) gene, AFP (gene 174)
The test can be described thus: LTEA_HepaRG_AFP: Life Technologies and Expression Analysis (LTEA) Assay for Alpha-fetoprotein (AFP) gene using HepaRG (AID 2283472). In short, it runs like this:
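qRT-PCR (Fluidigm TaqMan) readout of AFP transcript, normalized to three housekeeping genes, fitted bidirectionally against 0.5% DMSO baseline. HepaRG cells received chemicals for 48 h in serum-free induction medium, top concentration 100 uM, half-log steps.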

Read-out in test [4]: BCL2L11 (gene 10018)
The test can be described thus: LTEA_HepaRG_BCL2L11: Life Technologies and Expression Analysis (LTEA) Assay for Bcl-2 (BCL2L11) gene using HepaRG (AID 2283473). In short, it runs like this: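 Differentiated human HepaRG cells in serum-free induction medium were exposed in duplicate for 48 h to eight concentrations (top 100 uM, half-log steps, 0.5% DMSO). BCL2L11 mRNA was quantified by TaqMan qRT-PCR, normalized to ACTB/GAPDH/POLR2A, bidirectional fit versus DMSO.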

Read-out in test [5]: Apoptosis regulator Bcl-2 (Homo sapiens) (UniProt P10415)
As to the kind of experiment: LTEA_HepaRG_BCL2: Life Technologies and Expression Analysis (LTEA) Assay for Bcl-2 gene using HepaRG (AID 2283475). The essentials:
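qRT-PCR read-out (Fluidigm TaqMan) of BCL2 transcript, normalised to three housekeeping genes, after 48 h chemical exposure of HepaRG cells; 8-point half-log series, top 100 uM, 0.5% DMSO vehicle. Gain or loss of signal fitted relative to DMSO baseline.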

Read-out in test [6]: Bcl-2 (BID) gene, BID (gene 637)
The test can be described thus: LTEA_HepaRG_BID: Life Technologies and Expression Analysis (LTEA) Assay for Bcl-2 (BID) gene using HepaRG (AID 2283476). In short, it runs like this: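 HepaRG, 48 h exposure, 8-pt half-log series, top 100 uM, 0.5% DMSO vehicle, duplicates. Readout: BID mRNA by TaqMan qRT-PCR; housekeeping-normalized; bidirectional curve fit vs DMSO baseline.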

Read-out in test [7]: Caspase-3 (Homo sapiens) (UniProt P42574)
The test can be described thus: LTEA_HepaRG_CASP3: Life Technologies and Expression Analysis (LTEA) Assay for cysteine-aspartic acid protease (CASP3) using HepaRG (AID 2283477). The essentials:
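Differentiated human HepaRG cells in serum-free induction medium were exposed 48 h to 8-point half-log concentrations from 100 uM (0.5% DMSO vehicle). CASP3 mRNA was measured by qRT-PCR, normalised to ACTB, GAPDH and POLR2A, with bidirectional fitting against DMSO.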

Read-out in test [8]: Cytochrome P450 (CYP24A1), CYP24A1 (gene 1591)
The test can be described thus: LTEA_HepaRG_CYP24A1: Life Technologies and Expression Analysis (LTEA) Assay for Cytochrome P450 (CYP24A1) using HepaRG (AID 2283478). The essentials: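 Differentiated HepaRG cells, pre-cultured 48 h, were exposed in duplicate for 48 h in serum-free induction medium to 8 half-log concentrations (top 100 uM, 0.5% DMSO). CYP24A1 mRNA was quantified by TaqMan qRT-PCR, normalized to ACTB/GAPDH/POLR2A, fitted bidirectionally versus DMSO.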

Read-out in test [9]: Cytochrome P450 (CYP1A2), CYP1A2 (gene 1544)
As to the kind of experiment: LTEA_HepaRG_CYP1A2: Life Technologies and Expression Analysis (LTEA) Assay for Cytochrome P450 (CYP1A2) using HepaRG (AID 2283479). The essentials:
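Differentiated human HepaRG cells in serum-free induction medium were exposed in duplicate for 48 h to 8-point half-log concentrations up to 100 uM in 0.5% DMSO. CYP1A2 mRNA measured by qRT-PCR, normalized to ACTB, GAPDH, POLR2A; bidirectional fit vs DMSO.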

Read-out in test [10]: cysteine-aspartic acid protease (CASP8), CASP8 (gene 841)
As to the kind of experiment: LTEA_HepaRG_CASP8: Life Technologies and Expression Analysis (LTEA) Assay for cysteine-aspartic acid protease (CASP8) using HepaRG (AID 2283480). In short, it runs like this:
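CASP8 transcript measured by TaqMan qRT-PCR with ACTB/GAPDH/POLR2A normalization, after 48 h chemical exposure of HepaRG cells in serum-free induction medium. Eight concentrations, top 100 uM, half-log steps, 0.5% DMSO vehicle; fits in both directions versus DMSO.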

Read-out in test [11]: Cytochrome P450 (CYP2B6), CYP2B6 (gene 1555)
The test can be described thus: LTEA_HepaRG_CYP2B6: Life Technologies and Expression Analysis (LTEA) Assay for Cytochrome P450 (CYP2B6) using HepaRG (AID 2283481). In short, it runs like this: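 Differentiated HepaRG cells, serum-free induction medium, exposed 48 h in duplicate to 8-point half-log concentrations from 100 uM in 0.5% DMSO. CYP2B6 mRNA by qRT-PCR, normalized to ACTB, GAPDH, POLR2A; bidirectional fit versus DMSO.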

Read-out in test [12]: Cytochrome P450 2C19 (Homo sapiens) (UniProt P33261)
The test can be described thus: LTEA_HepaRG_CYP2C19: Life Technologies and Expression Analysis (LTEA) Assay for CYP2C19 using HepaRG (AID 2283482). In short, it runs like this:
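Differentiated human HepaRG cells were exposed for 48 h in serum-free induction medium to 8 concentrations (top 100 uM, half-log steps, 0.5% DMSO). CYP2C19 mRNA was measured by qRT-PCR, normalized to ACTB/GAPDH/POLR2A, and fitted bidirectionally against DMSO.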

Read-out in test [13]: CYP2C8 (gene 1558)
As to the kind of experiment: LTEA_HepaRG_CYP2C8: Life Technologies and Expression Analysis (LTEA) Assay for CYP2C8 using HepaRG (AID 2283483). The essentials: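 CYP2C8 expression measured by TaqMan qRT-PCR and normalized to three housekeeping genes. HepaRG cultures were treated for 48 h with an eight-point half-log series topping at 100 uM, vehicle 0.5% DMSO, duplicates; fitted both directions against DMSO.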

Read-out in test [14]: CYP2C9 (gene 1559)
The test can be described thus: LTEA_HepaRG_CYP2C9: Life Technologies and Expression Analysis (LTEA) Assay for CYP2C9 using HepaRG (AID 2283484). The essentials: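 CYP2C9 transcript level, quantified by TaqMan qRT-PCR against three housekeeping genes, was fitted bidirectionally relative to 0.5% DMSO. HepaRG cultures were treated 48 h, in duplicate, at eight half-log concentrations topping at 100 uM.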

Read-out in test [15]: CYP2E1 (gene 1571)
As to the kind of experiment: LTEA_HepaRG_CYP2E1: Life Technologies and Expression Analysis (LTEA) Assay for CYP2E1 using HepaRG (AID 2283485). The essentials: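 CYP2E1 transcript was measured by TaqMan qRT-PCR in human HepaRG cultures after 48 h chemical exposure (top 100 uM, half-log steps, 0.5% DMSO vehicle). Housekeeping-gene normalization; gain or loss fitted relative to DMSO baseline.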

Read-out in test [16]: CYP4A11 (gene 1579)
As to the kind of experiment: LTEA_HepaRG_CYP4A11: Life Technologies and Expression Analysis (LTEA) Assay for CYP4A11 using HepaRG (AID 2283486). In short, it runs like this: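 Differentiated HepaRG cells, serum-free induction medium, exposed 48 h in duplicate to 8-point half-log series from 100 uM in 0.5% DMSO. CYP4A11 mRNA measured by qRT-PCR, normalized to ACTB, GAPDH, POLR2A; bidirectional fit versus DMSO.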

Read-out in test [17]: Cytochrome P450 3A4 (Homo sapiens) (UniProt P08684)
The test can be described thus: LTEA_HepaRG_CYP3A4: Life Technologies and Expression Analysis (LTEA) Assay for CYP3A4 using HepaRG (AID 2283487). The essentials: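 CYP3A4 transcript measured by TaqMan qRT-PCR and normalized to three housekeeping genes after 48 h chemical exposure of human HepaRG cells. Top concentration 100 uM, half-log steps, 0.5% DMSO vehicle; gain or loss fitted against DMSO baseline.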

Read-out in test [18]: DNA damage-inducible transcript 3 (DDIT3), DDIT3 (gene 1649)
The test can be described thus: LTEA_HepaRG_DDIT3: Life Technologies and Expression Analysis (LTEA) Assay for DNA damage-inducible transcript 3 (DDIT3) using HepaRG (AID 2283488). The essentials: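 qRT-PCR readout (Fluidigm TaqMan), housekeeping-normalized to ACTB, GAPDH, POLR2A. HepaRG cells, 48 h exposure, 8-point half-log series from 100 uM in 0.5% DMSO, duplicates. Gain or loss of signal fitted against DMSO baseline.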

Read-out in test [19]: Pro-epidermal growth factor (Homo sapiens) (UniProt P01133)
As to the kind of experiment: LTEA_HepaRG_EGF: Life Technologies and Expression Analysis (LTEA) Assay for Epidermal growth factor (EGF) using HepaRG (AID 2283489). In short, it runs like this: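 Differentiated human HepaRG cells, plated 48 h then switched to serum-free induction medium, were exposed for 48 h to test chemicals (8-point half-log series, top 100 uM, 0.5% DMSO). EGF mRNA was quantified by qRT-PCR, normalized to ACTB, GAPDH, POLR2A.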

Read-out in test [20]: Apolipoprotein A-V (APOA5) gene, APOA5 (gene 116519)
The test can be described thus: LTEA_HepaRG_APOA5: Life Technologies and Expression Analysis (LTEA) Assay for Apolipoprotein A-V (APOA5) gene using HepaRG (AID 2283474). The essentials: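 Differentiated human HepaRG cells were exposed in duplicate for 48 h to eight half-log concentrations from 100 uM in 0.5% DMSO. APOA5 mRNA was quantified by TaqMan qRT-PCR, normalized to ACTB, GAPDH and POLR2A, and fitted bidirectionally against DMSO.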

Activity calls are given as the source filed them. Rule for the calls: active = hit-call score of the fitted dose curve at least 0.9, where 1 is the maximum; inactive = score below 0.9.

Chain of Cytochrome P450 2C19 (Homo sapiens) (P33261 whole entry, looked up): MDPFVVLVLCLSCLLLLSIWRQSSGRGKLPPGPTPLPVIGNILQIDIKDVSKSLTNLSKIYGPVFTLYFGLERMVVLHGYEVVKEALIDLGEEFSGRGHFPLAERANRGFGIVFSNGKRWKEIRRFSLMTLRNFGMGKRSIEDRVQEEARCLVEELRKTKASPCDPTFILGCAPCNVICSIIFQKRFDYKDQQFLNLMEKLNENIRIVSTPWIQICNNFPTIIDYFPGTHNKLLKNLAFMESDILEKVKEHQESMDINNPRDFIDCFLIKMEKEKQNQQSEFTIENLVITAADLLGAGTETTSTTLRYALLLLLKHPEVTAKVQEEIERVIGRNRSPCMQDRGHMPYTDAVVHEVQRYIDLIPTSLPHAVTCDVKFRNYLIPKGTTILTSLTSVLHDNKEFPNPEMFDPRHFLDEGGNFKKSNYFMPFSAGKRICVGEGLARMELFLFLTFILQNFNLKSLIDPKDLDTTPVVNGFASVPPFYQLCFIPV
Chain of Apoptosis regulator Bcl-2 (Homo sapiens) (P10415 whole entry, looked up): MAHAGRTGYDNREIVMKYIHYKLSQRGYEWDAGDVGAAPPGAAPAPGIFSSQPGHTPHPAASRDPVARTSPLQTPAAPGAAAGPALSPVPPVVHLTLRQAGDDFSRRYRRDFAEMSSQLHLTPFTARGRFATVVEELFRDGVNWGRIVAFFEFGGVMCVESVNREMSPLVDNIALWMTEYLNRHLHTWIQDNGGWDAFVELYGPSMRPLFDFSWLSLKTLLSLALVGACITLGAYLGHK
Chain of Caspase-3 (Homo sapiens) (P42574 whole entry, looked up): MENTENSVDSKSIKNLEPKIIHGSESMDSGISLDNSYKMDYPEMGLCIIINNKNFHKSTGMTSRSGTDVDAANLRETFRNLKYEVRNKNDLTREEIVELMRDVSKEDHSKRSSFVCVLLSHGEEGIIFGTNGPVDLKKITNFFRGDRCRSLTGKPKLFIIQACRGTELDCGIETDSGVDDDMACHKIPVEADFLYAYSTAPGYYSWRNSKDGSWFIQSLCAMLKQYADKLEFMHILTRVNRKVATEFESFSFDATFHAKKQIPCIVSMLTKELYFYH
Chain of Cytochrome P450 3A4 (Homo sapiens) (P08684 whole entry, looked up): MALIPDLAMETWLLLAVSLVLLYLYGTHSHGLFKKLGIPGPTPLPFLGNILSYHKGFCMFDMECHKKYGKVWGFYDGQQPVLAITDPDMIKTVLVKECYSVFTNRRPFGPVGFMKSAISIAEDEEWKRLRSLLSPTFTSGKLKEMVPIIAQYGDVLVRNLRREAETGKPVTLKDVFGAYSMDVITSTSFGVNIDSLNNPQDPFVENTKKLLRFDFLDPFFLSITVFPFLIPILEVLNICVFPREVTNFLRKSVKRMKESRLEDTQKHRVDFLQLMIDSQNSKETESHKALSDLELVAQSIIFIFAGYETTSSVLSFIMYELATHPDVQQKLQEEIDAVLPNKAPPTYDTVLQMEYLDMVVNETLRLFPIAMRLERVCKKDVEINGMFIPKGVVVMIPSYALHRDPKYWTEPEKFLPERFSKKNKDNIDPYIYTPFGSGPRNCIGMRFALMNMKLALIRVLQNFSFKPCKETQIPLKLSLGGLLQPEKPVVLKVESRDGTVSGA

By AC50 is commonly meant the midpoint of the concentration-response curve, whichever way the signal moves. Turning to `COc1ccc(C(=O)Nc2nc3ccccc3c(NCc3ccccc3)c2C#N)cc1`, the call in test [1], in [2], in test [5], in test [6], in [7] and in test [10] was inactive. The outcome in test [11], in test [17], in [18] and in test [19] was inactive. The AC50 in test [3] was 21.7 µM (active); in [4], 10.8 µM (active); in test [8], 0.00721 µM (active); in test [9] it was 3 µM (active); in test [12] it was 22.1 µM (active); in test [13], 16.7 µM (active). In addition, the figures for the AC50 in [14], in [15] and in [16] were 16.3 µM (active), 20 µM (active) and 28.3 µM (active), respectively.

Regarding `O=Cc1ccccc1C=O`, the outcome in [1], in [2], in test [3], in test [4], in [20] and in test [5] was inactive. Further, the result in [6], in test [7], in test [8], in test [10], in test [12] and in test [13] was inactive. Besides, the compound was called inactive in test [14], in test [15], in [18] and in test [19]. The AC50 is 7.32 µM (active) in [9] and 23.3 µM (active) in [11].

As for `Oc1ccccc1O`, the outcome in test [1], in test [2], in test [3], in [4], in [5] and in test [6] was inactive. Further, the compound was classed as inactive in test [7], in test [8], in test [9], in test [10], in test [11] and in test [12]. The compound was classed as inactive in test [13], in test [14], in [15], in [16], in [17] and in [18]. Also, the call in [19] was inactive.

For `O=C1NC(=O)C(c2ccccc2)(c2ccccc2)N1`, the outcome in [1], in [2], in test [3], in [4], in test [20] and in [5] was inactive. Further, the call in test [6], in test [7], in test [8], in [10], in test [14] and in test [19] was inactive. The AC50 in test [9] was 50 µM (active); in test [11] it was 1.18 µM (active); in test [12] it was 14.1 µM (active); in [13], 13.1 µM (active); in test [15] it was 29.7 µM (active).

The record behind these values is PubChem BioAssay (EPA / NIEHS).
